Measured values taken from PubChem BioAssay (NCATS).
Where “and” joins values, the source holds several entries; their conditions need not be identical. Equal entries are not always repeated. Inconclusive results are not listed. A call without a number means that no potency is given here. A number with no mark means an inactive call. Calls of active or inactive are those of the source. The call rests on the fitted dose curve; in most records, active means well fitted curve in the direction sought with a large enough effect; inconclusive means small, poorly fitted or top-dose-only effect, or another doubt; inactive means no such curve, though single readings can be large; an effect the other way counts as inactive or inconclusive. Peptide text beside a SMILES is read from it.

What was measured:
MKL-1 = assay: qHTS assay to identify novel small-molecules to repurpose for Merkel cell carcinoma treatment (AID 1296009); details: MCC and control cell lines, CellTiter-Glo viability, 72 h; series mostly up to 46 µM; further: nearly all actives have a fitted effect of over 60% in size
Method in brief: (§1)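 Dose-response viability screen; 72 hr exposure at 37 degree celsius; CellTiter-Glo added, 10 min room temperature, luminescence read; RLUs scaled between no-cell and DMSO wells.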

MKL-2 = assay: as above; details: MCC and control cell lines, CellTiter-Glo viability, 72 h; series mostly up to 46 µM
Method in brief: as §1

UISO = assay: as above; details: MCC and control cell lines, CellTiter-Glo viability, 72 h; series mostly up to 46 µM
Method in brief: as §1

WaGa = assay: as above; details: MCC and control cell lines, CellTiter-Glo viability, 72 h; series mostly up to 46 µM
Method in brief: as §1

[1] = Drug repurposing screens with cells derived from glioblastoma tumor samples (AID 1345199); details: GBM patient neurospheres viability, ATP luminescence, 48 h; further: nearly all actives have a fitted effect of over 40% in size
Method in brief: (§2)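 Primary testing used CD133+ neurospheres from four GBM patients, seven concentrations, 48 h exposure and ATP-based viability; confirmation added three slower-growing patient lines.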

astro = assay: as above; details: viability, ATP luminescence, 48 h; series mostly up to 45.9 µM
Method in brief: as §2

C33A = assay: Primary qHTS to identify gynecologic anti-cancer compounds using libraries of approved drugs and bioactive compounds (AID 1345084); details: Gynecologic cancer cell panel viability, ATPlite luminescence, 48 h; series mostly up to 57.5 µM; further: nearly all actives have a fitted effect of over 55% in size
Method in brief: (§3)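 Cell viability after 48 h drug treatment, ATPlite luminescence readout; five doses.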

Es-2 = assay: as above; details: Gynecologic cancer cell panel viability, ATPlite luminescence, 48 h; series mostly up to 57.5 µM
Method in brief: as §3

HeLa = assay: as above; details: Gynecologic cancer cell panel viability, ATPlite luminescence, 48 h; series mostly up to 57.5 µM
Method in brief: as §3

OV90 = assay: as above; details: Gynecologic cancer cell panel viability, ATPlite luminescence, 48 h; series mostly up to 57.5 µM
Method in brief: as §3

PA-1 = assay: as above; details: Gynecologic cancer cell panel viability, ATPlite luminescence, 48 h; series mostly up to 57.5 µM
Method in brief: as §3

Tov112D = assay: as above; details: Gynecologic cancer cell panel viability, ATPlite luminescence, 48 h; series mostly up to 57.5 µM
Method in brief: as §3

CASKI = assay: as above; details: Gynecologic cancer cell panel viability, ATPlite luminescence, 48 h; series mostly up to 57.5 µM
Method in brief: as §3

Hek293T = assay: as above; details: Gynecologic cancer cell panel viability, ATPlite luminescence, 48 h, control line for the selectivity index; series mostly up to 57.5 µM
Method in brief: as §3

JEG-3 = assay: as above; details: Gynecologic cancer cell panel viability, ATPlite luminescence, 48 h; series mostly up to 57.5 µM
Method in brief: as §3

SKOV3 = assay: as above; details: Gynecologic cancer cell panel viability, ATPlite luminescence, 48 h; series mostly up to 57.5 µM
Method in brief: as §3

Tov-21-G = assay: as above; details: Gynecologic cancer cell panel viability, ATPlite luminescence, 48 h; series mostly up to 57.5 µM
Method in brief: as §3

CAOV3 = assay: as above; details: Gynecologic cancer cell panel viability, ATPlite luminescence, 48 h; series mostly up to 57.5 µM
Method in brief: as §3

[2] = qHTS assay to identify inhibitors of the type 1 interferon - major histocompatibility complex class I in skeletal muscle: Counter screen cell viability and HiBit confirmation (AID 1347412); details: iHSKM muscle cells + IFN-b, HiBiT or CellTiter-Glo, 24 h; further: nearly all actives have a fitted effect of over 60% in size
Method in brief: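 HLA-B*08:01–HiBiT knock-in immortalized human myoblasts (C25cl48) stimulated with 4.0 ng/ml human IFN-beta and dosed with compound in a 12-point 1:3 titration (top final 46 uM). After 24 hrs at 37 C, HiBiT lytic luminescence or CellTiter Glo ATP read out.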

NIH3T3 = assay: qHTS assay to identify novel small-molecules to repurpose for Merkel cell carcinoma treatment (AID 1296009); details: MCC and control cell lines, CellTiter-Glo viability, 72 h; at 44.8 µM (top of the series) unless noted; further: nearly all actives have a fitted effect of over 60% in size
Method in brief: as §1

[3] = at 45.9 µM (top of the series), tumour line B
[4] = at 45.9 µM (top of the series), tumour line D
[5] = at 46.1 µM (top of the series), tumour line C
Potency means the concentration at half of the fitted maximal effect.

In the case of `O=P(O)(O)C(O)(Cn1ccnc1)P(=O)(O)O`, the Potency (MKL-1) is reported as “inactive”, the Potency (MKL-2) is reported as “inactive” and the Potency (UISO) is reported as “inactive”. The Potency (WaGa) was “inactive”, the activity, negative = cell killing [1, 3] was -3.43% and the activity, negative = cell killing [1, 4] was -0.668%. For the same compound, the activity, negative = cell killing ([1]; at 46 µM (top of the series), tumour line A) was -16.2%, the activity, negative = cell killing [1, 5] was -7.84% and the Potency (astro) was “inactive”.

With `CN(C)CCc1c[nH]c2ccc(Cn3cncn3)cc12` the Potency (MKL-1) was “inactive”, the Potency (MKL-2) was “inactive” and the Potency (UISO) was “inactive”. The Potency (WaGa) was “inactive”, the activity, negative = cell killing [1, 3] was -9.89% and the activity, negative = cell killing [1, 4] was -20.8%. For the same compound, the activity, negative = cell killing [1, 5] was -16% and the Potency (astro) was “inactive”.

For `CC[C@]1(O)C[C@H]2CN(CCc3c([nH]c4ccccc34)[C@@](C(=O)OC)(c3cc4c(cc3OC)N(C=O)[C@H]3[C@@](O)(C(=O)OC)[C@H](OC(C)=O)[C@]5(CC)C=CCN6CC[C@]43[C@@H]65)C2)C1`, the Potency (MKL-1) was 9.3 nM (active) and 33.5 nM (active), the Potency (MKL-2) was 0.0119 µM (active) and the Potency (UISO) was 3 nM (active) and 21.1 nM (active). For the same compound, the Potency (WaGa) was 3.3 nM (active) and 26.6 nM (active), the Potency (C33A) was 0.631 µM (active) and the Potency (Es-2) was 0.891 µM (active). For the same compound, the Potency (HeLa) was 0.891 µM (active), the Potency (OV90) was 1.78 µM (active) and the Potency (PA-1) was 0.199 µM (active). The Potency (Tov112D) was 0.178 µM (active), the activity, negative = cell killing [1, 4] was -44.9% and the Potency ([1]; tumour line A) was 0.02 µM (active).

With `COC(=O)[C@H](Cc1ccccc1)NC(=O)[C@@H](N)CC(=O)O` (H-Asp-Phe-OMe) the Potency (MKL-1) was “inactive”, the Potency (MKL-2) was “inactive” and the Potency (UISO) was “inactive”. The Potency (WaGa) was “inactive”, the Potency (C33A) was “inactive” and the Potency (CASKI) was “inactive”. The Potency (Es-2) was “inactive”, the Potency (HeLa) was “inactive” and the Potency (Hek293T) was “inactive”. For the same compound, the Potency (JEG-3) was “inactive”, the Potency (OV90) was “inactive” and the Potency (PA-1) was “inactive”. The Potency (SKOV3) was “inactive”, the Potency (Tov-21-G) was “inactive” and the Potency (Tov112D) was “inactive”. The activity, negative = cell killing [1, 3] was -10.7% and -0.538%, the activity, negative = cell killing [1, 4] was -6.33% and -21.9% and the activity, negative = cell killing [1, 5] was -19.7% and -4.06%. For the same compound, the Potency (astro) was “inactive”.

With `COc1cc2nc(N3CCN(C(=O)C4CCCO4)CC3)nc(N)c2cc1OC` (stereo unspecified) the Potency (MKL-1) was “inactive”, the Potency (MKL-2) was “inactive” and the Potency (UISO) was “inactive”. The Potency (WaGa) was “inactive”, the Potency (C33A) was “inactive” and the Potency (CAOV3) was “inactive”. For the same compound, the Potency (CASKI) was “inactive”, the Potency (Es-2) was “inactive” and the Potency (HeLa) was “inactive”. The Potency (Hek293T) was “inactive”, the Potency (JEG-3) was “inactive” and the Potency (OV90) was “inactive”. The Potency (Tov-21-G) was “inactive”, the Potency (Tov112D) was “inactive” and the activity, negative = cell killing [1, 3] was -11.4%. The activity, negative = cell killing [1, 4] was -6.51%, the activity, negative = cell killing [1, 5] was -17.4% and the Potency (astro) was “inactive”.

With `O=c1oc2cc(O)ccc2s1` the Potency (MKL-1) was “inactive”, the Potency (MKL-2) was “inactive” and the Potency (UISO) was “inactive”. For the same compound, the Potency (WaGa) was “inactive”, the activity, negative = cell killing [1, 3] was -24% and the Potency ([1]; tumour line C) was 23.1 µM (active). The Potency (astro) was “inactive”.

In the case of `Cc1cc(C2CCCCC2)n(O)c(=O)c1`, the Potency (MKL-1) is reported as 2.11 µM (active) and 10.5 µM (active), the Potency (MKL-2) is reported as 1.88 µM (active) and 11.8 µM (active) and the Potency (UISO) is reported as 2.66 µM (active) and 13.2 µM (active). For the same compound, the Potency (WaGa) was 1.88 µM (active) and 11.8 µM (active), the Potency (C33A) was 15.8 µM (active) and the Potency (CASKI) was “inactive”. For the same compound, the Potency (Es-2) was 14.1 µM (active), the Potency (HeLa) was “inactive” and the Potency (Hek293T) was 7.08 µM (active). The Potency (PA-1) was 2 µM (active), the Potency (SKOV3) was 10 µM (active) and the Potency (Tov112D) was 7.08 µM (active).

For `COc1c(O)cc2c(c1O)[C@@H]1O[C@H](CO)[C@@H](O)[C@H](O)[C@H]1OC2=O`, the Potency (MKL-1) was “inactive”, the Potency (MKL-2) was “inactive” and the Potency (UISO) was “inactive”. For the same compound, the Potency (WaGa) was “inactive”, the Potency (CAOV3) was “inactive” and the Potency (CASKI) was “inactive”. For the same compound, the Potency (Es-2) was “inactive”, the Potency (HeLa) was “inactive” and the Potency (Hek293T) was “inactive”. For the same compound, the Potency (JEG-3) was “inactive”, the Potency (OV90) was “inactive” and the Potency (PA-1) was “inactive”. The Potency (SKOV3) was “inactive”, the Potency (Tov-21-G) was “inactive” and the Potency (Tov112D) was “inactive”. For the same compound, the Potency (astro) was “inactive”.

For `CCN(CC)CCOc1ccc(Nc2ncc3cc(-c4c(Cl)cccc4Cl)c(=O)n(C)c3n2)cc1`, the Potency (MKL-1) was 1.32 µM (active), the Potency (MKL-2) was 5.26 µM (active) and the Potency (UISO) was 5.26 µM (active). The Potency (WaGa) was 2.96 µM (active), the Potency ([2]; HiBiT) was 557 nM (active) and 883 nM (active) and the Potency ([2]; Viability) was 12.5 µM (active) and 2.79 µM (active).

With `O=C1CCc2ccc(OCCCCN3CCN(c4cccc(Cl)c4Cl)CC3)cc2N1` the Potency (MKL-1) was “inactive”, the Potency (UISO) was “inactive” and the Potency (WaGa) was “inactive”. The Potency (C33A) was “inactive”, the Potency (CASKI) was “inactive” and the Potency (HeLa) was “inactive”. The Potency (JEG-3) was “inactive”, the Potency (OV90) was “inactive” and the Potency (SKOV3) was “inactive”. For the same compound, the Potency (Tov-21-G) was “inactive”, the Potency (Tov112D) was “inactive” and the activity, negative = cell killing [1, 5] was -16.8%. The Potency ([1]; tumour line A) was 3.98 µM (active), the Potency ([1]; tumour line B) was 22.4 µM (active) and the Potency (astro) was 31.6 µM (active).

With `NCCCCNCCCN` the Potency (MKL-2) was 8.33 µM (active) and the Potency (UISO) was “inactive”.

For `Oc1ccc2ccccc2c1SSc1c(O)ccc2ccccc12`, the Potency (MKL-2) was 20.9 µM (active) and the outcome (NIH3T3) was “inactive”.

In the case of `CCc1nc(N)nc(N)c1-c1ccc(Cl)cc1`, the Potency (MKL-1) is reported as “inactive”, the Potency (MKL-2) is reported as “inactive” and the Potency (WaGa) is reported as 11.9 µM (active). For the same compound, the Potency (C33A) was 5.01 µM (active), the Potency (CAOV3) was “inactive” and the Potency (Es-2) was 4.47 µM (active). The Potency (HeLa) was 14.1 µM (active), the Potency (Hek293T) was 7.94 µM (active) and the Potency (JEG-3) was “inactive”. For the same compound, the Potency (OV90) was 7.94 µM (active), the Potency (PA-1) was 7.94 µM (active) and the Potency (SKOV3) was “inactive”. For the same compound, the Potency (Tov-21-G) was 3.16 µM (active), the Potency (Tov112D) was 14.1 µM (active) and the Potency (astro) was “inactive”.
